Experimental data as given in PubChem BioAssay AID1159580 (chemical genetic matrix, 2015).
Several values for one entry are separate records, joined by “and”; a condition that tells them apart may be missing. Identical values can stand only once. About 2,000 (36%) of roughly 5,500 compounds were called active. Another 18% or so got no clear call; they are omitted. Rule as the data show it: active = normalized growth mostly below about 0.91 (no sharp cut-off); inconclusive = no clear call, values can overlap the other calls; inactive = mostly above about 0.92. This is one part of the list.

Assay: chemical genetic growth profiling, strain panel (AID 1159580);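 also: tested at 20 µM; growth read once vehicle control cultures reached saturation at 30 °C; 1 = growth at the plate median or of vehicle wells; lower values mean less growth of the strain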
Conditions: S. cerevisiae deletion strains, growth OD

Measured: normalized growth

CCN(CC)CCOC(=O)c1ccc(N)cc1
inactive: locus YAL013W, strain DEP1, active compounds read low 0.955 | locus YAL021C, strain ccr4, active compounds read low 0.964 | locus YAL026C, strain drs2, active compounds read low 0.989 | locus YAL030W, strain snc1, active compounds read low 0.986 | locus YAL040C, strain CLN3, active compounds read low 1.04 | locus YBL061C, strain skt5, active compounds read low 0.999 | locus YBR009C, strain hhf1, active compounds read low 0.95 | locus YBR021W, strain FUR4, active compounds read low 1.01 | locus YBR023C, strain chs3, active compounds read low 0.976 | locus YBR171W, strain sec66, active compounds read low 0.988 | locus YBR229C, strain ROT2, active compounds read low 1.01 | locus YBR231C, strain swc5, active compounds read low 1.01 | locus YBR279W, strain paf1, active compounds read low 0.979 | locus YCL011C, strain gbp2, active compounds read low 0.955 | locus YCL016C, strain dcc1, active compounds read low 0.963 | locus YCL029C, strain bik1, active compounds read low 0.989 | locus YCL061C, strain MRC1 (second series), active compounds read low 0.977 | locus YCL061C, strain MRC1, active compounds read low 0.975 | locus YCL069W, strain vba3, active compounds read low 0.972 | locus YCR088W, strain abp1, active compounds read low 0.978 | locus YDL005C, strain med2, active compounds read low 0.99 | locus YDL035C, strain GPR1, active compounds read low 1.01 | locus YDL040C, strain nat1, active compounds read low 1 | locus YDL074C, strain BRE1, active compounds read low 1.03 | locus YDL101C, strain DUN1, active compounds read low 1.01 | locus YDL134C, strain PPH21, active compounds read low 1.01 | locus YDL185W, strain tfp1, active compounds read low 0.995 | locus YDL192W, strain arf1, active compounds read low 0.986 | locus YDR001C, strain nth1, active compounds read low 0.973 | locus YDR069C, strain doa4, active compounds read low 0.998 | locus YDR101C, strain arx1, active compounds read low 1 | locus YDR137W, strain rgp1, active compounds read low 0.98 | locus YDR150W, strain NUM1, active compounds read low 0.999 | locus YDR159W, strain sac3, active compounds read low 0.928 | locus YDR162C, strain NBP2, active compounds read low 1.01 | locus YDR195W, strain ref2 0.999 | locus YDR297W, strain sur2, active compounds read low 0.986 | locus YDR318W, strain mcm21, active compounds read low 0.977 | locus YDR334W, strain swr1, active compounds read low 0.982 | locus YDR335W, strain msn5, active compounds read low 0.981 | locus YDR363W, strain ESC2, active compounds read low 1.01 | locus YDR388W, active compounds read low 0.997 | locus YDR392W, strain spt3, active compounds read low 0.928 | locus YDR502C, strain sam2, active compounds read low 0.997 | locus YEL003W, strain gim4, active compounds read low 0.98 | locus YEL037C, strain rad23, active compounds read low 0.989 | locus YEL061C, strain CIN8 (second series), active compounds read low 0.978 | locus YEL061C, strain CIN8, active compounds read low 1.01 | locus YER002W, strain NOP16, active compounds read low 0.984 | locus YER015W, strain faa2, active compounds read low 1 | locus YER016W, strain bim1, active compounds read low 0.979 | locus YER110C, active compounds read low 0.999 | locus YER111C, strain swi4, active compounds read low 0.977 | locus YER155C, strain BEM2 (second series), active compounds read low 1.06 | locus YER155C, strain BEM2, active compounds read low 1 | locus YER167W, strain BCK2, active compounds read low 1 | locus YFR010W, strain ubp6, active compounds read low 0.988 | locus YGL078C, strain dbp3, active compounds read low 0.997 | locus YGL086W, strain mad1, active compounds read low 0.994 | locus YGL167C, strain pmr1, active compounds read low 0.997 | locus YGL173C, strain kem1, active compounds read low 0.994 | locus YGL227W, strain vid30, active compounds read low 0.984 | locus YGL240W, strain doc1, active compounds read low 1.01 | locus YGL248W, strain PDE1, active compounds read low 1.01 | locus YGL253W, strain hxk2, active compounds read low 0.963 | locus YGR078C, strain PAC10, active compounds read low 1.01 and 0.99 | locus YGR135W, strain pre9, active compounds read low 0.997 | locus YGR229C, strain SMI1, active compounds read low 0.964 | locus YGR252W, strain gcn5, active compounds read low 0.998 | locus YHR013C, strain ard1, active compounds read low 0.969 | locus YHR027C, strain rpn1, active compounds read low 0.97 | locus YHR030C, strain SLT2, active compounds read low 1 and 1.05 | locus YHR079C, strain IRE1 (second series), active compounds read low 0.981 | locus YHR079C, strain IRE1, active compounds read low 1.04 | locus YHR094C, strain hxt1, active compounds read low 0.983 | locus YHR129C, strain ARP1, active compounds read low 1.01 | locus YHR142W, strain chs7, active compounds read low 0.972 | locus YHR200W, strain rpn10, active compounds read low 0.997 | locus YIL066C, strain RNR3, active compounds read low 1.01 | locus YIL073C, strain SPO22, active compounds read low 0.969 | locus YIL125W, strain kgd1, active compounds read low 0.995 | locus YIR030C, strain dcg1, active compounds read low 0.993 | locus YJL092W, strain hpr5, active compounds read low 0.992 | locus YJL095W, strain BCK1 (second series), active compounds read low 0.993 | locus YJL095W, strain BCK1, active compounds read low 1.03 | locus YJL115W, strain asf1, active compounds read low 0.98 | locus YJL129C, strain trk1, active compounds read low 0.989 | locus YJL134W, strain LCB3, active compounds read low 0.999 | locus YJL154C, strain vps35, active compounds read low 0.987 | locus YJL164C, strain tpk1, active compounds read low 0.961 | locus YJL166W, strain qcr8, active compounds read low 1.02 | locus YJL168C, strain set2, active compounds read low 0.993 | locus YJL187C, strain SWE1 (second series), active compounds read low 1.01 | locus YJR043C, strain POL32, active compounds read low 1.01 | locus YJR066W, strain TOR1, active compounds read low 0.999
